Most compounds without a hit are left out; they make up all but 2.3% or so of the library.
CHO-K1 Ca ag: counter-screen for M1 agonists: effect in parental CHO-K1 cells; AID 602248; actives 0.48% (n = 360,000); Fluo-8 calcium fluorescence; scaled to maximal ATP response, vehicle zero; activation, % at 3 µM; in the data active means activation above about 15%;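 further: untransfected CHO-K1 host cells lacking M1 receptor as counterscreen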
CHO-K1 Ca antag: nonselective inhibitor or artifact in parental CHO-K1 cells; ATP-induced calcium, Fluo-8 fluorescence; inhibition, % at 3 µM; actives 0.6% (n = 360,000);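 active means inhibition above a per-plate cutoff, the plate's mean sample inhibition plus 3 SD, cut at about 24% in these data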;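 further: 0% = DMSO plus EC80 ATP and 100% = DMSO alone without ATP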
CHRM1 agonist: activates human CHRM1 receptor. P11229. CHO-K1 hM1, Fluo-8 calcium fluorescence, agonist mode; 0% DMSO, 100% acetylcholine EC100. activation, % at 3 µM. actives 0.33% (n = 360,000). AID 588814;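 active means activation above the run's mean compound activation plus 3 SD, cut at about 16% in these data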;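 further: peak over basal fluorescence ratio within a 140 s kinetic read after compound addition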
Target sequence (P11229 whole entry, looked up): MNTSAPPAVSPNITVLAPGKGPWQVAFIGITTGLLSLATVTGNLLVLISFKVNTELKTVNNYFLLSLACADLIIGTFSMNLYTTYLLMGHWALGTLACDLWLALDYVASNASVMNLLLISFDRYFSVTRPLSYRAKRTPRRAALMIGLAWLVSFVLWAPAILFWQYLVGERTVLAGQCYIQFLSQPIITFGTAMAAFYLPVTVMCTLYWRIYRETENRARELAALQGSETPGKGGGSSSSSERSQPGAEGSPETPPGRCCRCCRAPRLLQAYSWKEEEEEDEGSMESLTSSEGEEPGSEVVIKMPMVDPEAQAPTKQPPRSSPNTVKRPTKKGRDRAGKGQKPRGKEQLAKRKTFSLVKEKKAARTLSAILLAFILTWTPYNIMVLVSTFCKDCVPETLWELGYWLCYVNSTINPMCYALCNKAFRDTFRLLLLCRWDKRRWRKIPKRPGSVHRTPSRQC
CHO-K1 Ca PAM: nonselective activator or artifact in parental CHO-K1 calcium assay | ATP EC20, Fluo-8 calcium fluorescence; 0% at ATP EC20, 100% at ATP max | activation, % at 3 µM | actives 0.02% (n = 360,000) | AID 602247;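 active means activation above the run cutoff, the mean activation of all test compounds plus 3 SD, cut at about 40% in these data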;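 further: peak over basal fluorescence ratio in a 140 s read after ATP addition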
CHRM1 PAM: positive allosteric modulators of human M1 muscarinic receptor | P11229 | CHO-K1 hM1, Fluo-8 calcium fluorescence, ACh EC20; 0% = ACh EC20, 100% = maximal ACh | activation, % at 3 µM | actives 0.088% (n = 360,000); in the data active means activation above about 19%, passing the limit was not always enough
CHRM1 antagonist: blocks human M1 muscarinic receptor; P11229; actives 1.3% (n = 360,000); CHO-K1 hM1, Fluo-8 calcium fluorescence, ACh EC80 antagonist; inhibition, % at 3 µM;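 active means percent inhibition above its own plate's cutoff, namely the mean of that plate's compound wells plus 3 SD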;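 further: peak over basal fluorescence ratio during 140 s after agonist addition; 0% = ACh EC80 plus DMSO and 100% = DMSO alone without agonist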
* = called active by the depositor.

SMILES	CHO-K1 Ca ag	CHO-K1 Ca antag	CHRM1 agonist	CHO-K1 Ca PAM	CHRM1 PAM	CHRM1 antagonist
COCCNC(=O)CSc1nnc(NC(=O)C2CC(=O)N(c3ccccc3OC)C2)s1 (centres undefined)	-0.5	12.3	-3.2	1.7	-1.0	11.9
O=C1/C(=C\c2cc(Cl)c(O)c(Cl)c2)SC(=S)N1Cc1ccccc1	16.2*	22.0	51.4*	-8.5	-13.7	53.6*
O=C(NCc1cccnc1)c1ccc2sc([C@@H]3O[C@H](CO)[C@H](O)[C@H](O)[C@H]3O)nc2c1	0.1	2.3	-0.5	8.7	10.1	-21.4
O=C(NCCc1ccc(F)cc1)C(=O)NCC1CCCN1S(=O)(=O)c1ccccc1 (centres undefined)	10.0	10.9	2.0	-9.4	-6.7	26.7*
Cc1cc(N2CCN(c3ccccc3)CC2)n2ncnc2n1	1.6	-8.5	-1.5	13.3	8.7	-5.8
CC(=O)Nc1ccc(NC(=O)c2csc([C@@H]3C[C@H](O)[C@@H](CO)O3)n2)cc1	5.7	-5.5	-1.4	12.3	2.2	-2.8
O=C1CSC(c2ccccc2Br)N1c1ccc(Cl)cn1 (centres undefined)	0.6	-2.2	-6.4	17.6	-22.0	58.7*
CN1CCN(CC#CCC(O)(c2ccccc2)c2ccccc2)CC1	10.7	0.1	-6.2	21.7	3.6	-2.0
OC(CN1CCCCC1)CN(c1ccccc1)c1ccccc1 (centres undefined)	0.3	11.3	-9.5	-5.1	-25.2	51.1*
NCCC(=O)N1c2ccccc2Sc2ccccc21	0.9	-7.6	-8.3	6.7	-26.0	41.3*
O=C(CCN1C(=O)c2ccc(Br)cc2C1=O)NC1CCCCC1	4.3	-7.2	3.1	3.4	-7.8	-8.4
Cc1cc(C)nc(NS(=O)(=O)c2ccc(NC(=O)C3(c4ccc([N+](=O)[O-])cc4)CCCC3)cc2)n1	12.7	-0.7	23.6*	29.3	8.0	14.8
O=C(CN1CCCCCC1)N1c2ccccc2C=Cc2ccccc21	1.1	-3.2	-6.9	25.0	-25.5	97.7*
CN1CCN(C2Cc3ccccc3Sc3ccc(Cl)cc32)CC1 (centres undefined)	7.2	20.1	-3.4	-4.1	-22.4	73.7
C=CCc1cccc2cc(C(=O)NCc3cccnc3)c(=O)oc12	0.5	-8.8	-15.1	-2.0	-32.9	36.3*
O=c1[nH]cnc2c1ncn2[C@@H]1O[C@H](COS(=O)(=O)O)[C@@H](O)[C@H]1O	0.6	-18.4	-7.8	16.2	6.6	-9.3
Cc1cc(NC(=O)CS(=O)(=O)c2ccc(Cl)cc2)no1	1.1	-26.9	-1.7	15.3	4.1	-9.5
Cc1sc(NC(=O)CN(C(=O)c2ccccc2F)C2CCCC2)c(C(N)=O)c1C	6.1	0.7	1.7	-10.8	0.8	7.9
CCCCCC#CCN1CCN(C23CC4CC(CC(C4)C2)C3)CC1	0.0	-19.6	-7.8	19.1	-14.7	32.5
COc1cccc(CCN2CCC(CNS(=O)(=O)c3cc(-c4cc(C)no4)ccc3C)CC2)c1	6.0	-0.9	0.4	-13.0	-19.7	26.0
COc1ccc(CNC(=O)COc2ccc(S(=O)(=O)N3CCOCC3)cc2)cc1	1.0	-1.5	-1.6	-9.9	0.2	-0.4
O=C(Nc1ccccc1Cl)c1cc(C2CCCN(C(=O)c3cccc(O)c3)C2)on1 (centres undefined)	0.7	-0.4	-2.0	15.6	-3.4	5.1
CCN1CCN(S(=O)(=O)c2cc(OCC(=O)NC3CCCCC3)c(C)cc2Cl)CC1	1.3	26.7*	-1.0	-6.0	-0.2	9.0
CCCc1ccc(S(=O)(=O)N2CCN(C(C)C(=O)NCc3ccccc3)CC2)cc1 (centres undefined)	-0.3	5.5	-4.3	-9.9	-4.0	0.8
O=C(NCc1cccs1)c1csc(COCCO)n1	0.1	-3.5	-2.0	8.5	3.8	-3.6
COc1cc(NC(=O)COc2cc(O)c3c(c2)OC(C)(C)CC3=O)cc(OC)c1OC	18.2*	36.8*	4.4	-18.3	-28.6	51.5*
COc1ccc(-[n+]2c(C)cc(/C=C3\Sc4ccccc4N3C)cc2C)cc1	20.7*	40.3*	12.0	-10.1	-26.5	80.8*
CCCCCC[n+]1c(-c2ccc(Cl)cc2Cl)csc1Nc1ccccc1	0.0	6.3	-3.1	8.9	1.3	-6.7
CN1CCN(c2ncnc3c2ncn3[C@H]2CN(Cc3ccc(F)cc3)C[C@@H](CO)O2)CC1	0.1	25.1*	-2.9	-12.7	-8.8	22.5

High-throughput results (PubChem BioAssay)
